According to PubChem BioAssay AID1159580 (chemical genetic matrix, 2015):
Several values for one entry are separate records, joined by “and”; a condition that tells them apart may be missing. Equal entries are not always repeated. About 2,000 (36%) of roughly 5,500 compounds were called active. Inconclusive results (about 18%) are left out. Rule as the data show it: active = normalized growth mostly below about 0.91 (no sharp cut-off); inconclusive = no clear call, values can overlap the other calls; inactive = mostly above about 0.92. The list shows a part of the results.

Test: chemical genetic growth profiling, strain panel (AID 1159580);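 also: tested at 20 µM; growth read once vehicle control cultures reached saturation at 30 °C; 1 = growth at the plate median or of vehicle wells; lower values mean less growth of the strain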
Settings: S. cerevisiae deletion strains, growth OD

Measured: normalized growth

O=c1cccc2n1C[C@H]1CNCC2C1
inactive: locus YAL021C, strain ccr4, active compounds read low 1 | locus YAL026C, strain drs2, active compounds read low 1.01 | locus YAL030W, strain snc1, active compounds read low 1.01 | locus YBL061C, strain skt5, active compounds read low 1.01 | locus YBR009C, strain hhf1, active compounds read low 0.982 | locus YBR021W, strain FUR4, active compounds read low 1.03 | locus YBR023C, strain chs3, active compounds read low 0.999 | locus YBR171W, strain sec66, active compounds read low 0.997 | locus YBR229C, strain ROT2, active compounds read low 1 | locus YBR231C, strain swc5, active compounds read low 1.02 | locus YBR279W, strain paf1, active compounds read low 1 | locus YCL011C, strain gbp2, active compounds read low 0.99 | locus YCL016C, strain dcc1, active compounds read low 0.973 | locus YCL029C, strain bik1, active compounds read low 0.985 | locus YCL061C, strain MRC1, active compounds read low 0.987 | locus YCL069W, strain vba3, active compounds read low 1 | locus YCR088W, strain abp1, active compounds read low 1 | locus YDL005C, strain med2, active compounds read low 1.01 | locus YDL035C, strain GPR1, active compounds read low 0.988 | locus YDL040C, strain nat1, active compounds read low 1.01 | locus YDL074C, strain BRE1, active compounds read low 0.984 | locus YDL101C, strain DUN1, active compounds read low 1.01 | locus YDL134C, strain PPH21, active compounds read low 1.03 | locus YDL185W, strain tfp1, active compounds read low 0.955 | locus YDL192W, strain arf1, active compounds read low 0.987 | locus YDR001C, strain nth1, active compounds read low 1.01 | locus YDR069C, strain doa4, active compounds read low 1.01 | locus YDR101C, strain arx1, active compounds read low 0.966 | locus YDR137W, strain rgp1, active compounds read low 1.02 | locus YDR150W, strain NUM1, active compounds read low 1 | locus YDR159W, strain sac3, active compounds read low 1 | locus YDR162C, strain NBP2, active compounds read low 1.01 | locus YDR195W, strain ref2 0.999 | locus YDR297W, strain sur2, active compounds read low 0.999 | locus YDR318W, strain mcm21, active compounds read low 0.996 | locus YDR334W, strain swr1, active compounds read low 0.999 | locus YDR335W, strain msn5, active compounds read low 1.01 | locus YDR388W, active compounds read low 0.992 | locus YDR392W, strain spt3, active compounds read low 0.899 | locus YDR502C, strain sam2, active compounds read low 1 | locus YEL003W, strain gim4, active compounds read low 1 | locus YEL037C, strain rad23, active compounds read low 1.01 | locus YEL061C, strain CIN8 (second series), active compounds read low 1.01 | locus YEL061C, strain CIN8, active compounds read low 1.01 | locus YER015W, strain faa2, active compounds read low 1.01 | locus YER016W, strain bim1, active compounds read low 1.01 | locus YER110C, active compounds read low 0.974 | locus YER111C, strain swi4, active compounds read low 0.985 | locus YER155C, strain BEM2 (second series), active compounds read low 0.974 | locus YER155C, strain BEM2, active compounds read low 1 | locus YER167W, strain BCK2, active compounds read low 1 | locus YFR010W, strain ubp6, active compounds read low 1.02 | locus YGL078C, strain dbp3, active compounds read low 0.982 | locus YGL086W, strain mad1, active compounds read low 0.965 | locus YGL167C, strain pmr1, active compounds read low 0.994 | locus YGL173C, strain kem1, active compounds read low 0.998 | locus YGL227W, strain vid30, active compounds read low 1.01 | locus YGL240W, strain doc1, active compounds read low 1.05 | locus YGL248W, strain PDE1, active compounds read low 1.03 | locus YGL253W, strain hxk2, active compounds read low 1.01 | locus YGR078C, strain PAC10, active compounds read low 1.03 | locus YGR135W, strain pre9, active compounds read low 1.02 | locus YGR252W, strain gcn5, active compounds read low 1.1 | locus YHR013C, strain ard1, active compounds read low 0.98 | locus YHR027C, strain rpn1, active compounds read low 1.01 | locus YHR030C, strain SLT2, active compounds read low 0.997 and 1.01 | locus YHR079C, strain IRE1 (second series), active compounds read low 0.966 | locus YHR079C, strain IRE1, active compounds read low 1.04 | locus YHR094C, strain hxt1, active compounds read low 0.995 | locus YHR129C, strain ARP1, active compounds read low 1 | locus YHR142W, strain chs7, active compounds read low 0.991 | locus YHR200W, strain rpn10, active compounds read low 0.979 | locus YIL066C, strain RNR3, active compounds read low 1.02 | locus YIL073C, strain SPO22, active compounds read low 0.947 | locus YIL125W, strain kgd1, active compounds read low 0.987 | locus YIR030C, strain dcg1, active compounds read low 0.992 | locus YJL092W, strain hpr5, active compounds read low 1 | locus YJL095W, strain BCK1 (second series), active compounds read low 1 | locus YJL095W, strain BCK1, active compounds read low 1.07 and 1.01 | locus YJL115W, strain asf1, active compounds read low 0.998 | locus YJL129C, strain trk1, active compounds read low 1 | locus YJL134W, strain LCB3, active compounds read low 0.999 | locus YJL154C, strain vps35, active compounds read low 0.997 | locus YJL164C, strain tpk1, active compounds read low 1 | locus YJL166W, strain qcr8, active compounds read low 0.98 | locus YJL168C, strain set2, active compounds read low 0.984 | locus YJL187C, strain SWE1 (second series), active compounds read low 1.01 | locus YJL187C, strain SWE1, active compounds read low 1.01
